Screening data from PubChem BioAssay.
FAS TE block = FAS thioesterase (human) inhibition. P49327. 360,000 compounds, 0.67% hits. AID 602261. inhibition, % at 15 µM. recombinant FAS-TE, OMFH fluorogenic substrate, fluorescence endpoint;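 active means compounds whose normalised, plate-corrected inhibition of enzyme fluorescence in the single-dose primary screen is 50% or more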;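 further: 0% = DMSO with enzyme and 100% = substrate without enzyme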
aDG glyco act = increases alpha dystroglycan glycosylation. Pro5-aDG cells, alpha-DG glycosylation AlphaScreen (IIH6); 0% Pro5, 100% B10-LARGE cell signal. activation, % at 10 µM. 360,000 compounds, 0.22% hits. AID 624168;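 active means activation of at least 8% versus controls, or a plate z-score of at least 8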;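 further: Pro5 are CHO cells carrying HIG-tagged alpha-DG that lacks glycosylation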
MPTP block = blocks calcium-induced mitochondrial swelling; isolated mouse mitochondria, Ca2+ swelling absorbance, 30 min; 360,000 compounds, 1.4% hits; inhibition, % at 10 µM;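 active means inhibition of 50% or more, scaled per plate between neutral and stimulator controls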;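 further: 0% = DMSO wells given calcium and 100% = 1 mM EGTA wells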
Mot1-301 SUMO = SUMOylation pathway inhibition by Mot1-301 growth rescue; 320,000 compounds, 1% hits; AID 2716; S. cerevisiae Mot1-301 growth rescue, ATP luminescence, 38.5C; percent above DMSO median, 100 means doubled; growth rescue, % at 18.8 µM;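 active means every valid replicate shows activation above 250% relative to neutral control wells; inactive means the rest, any valid replicate at or below 250%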;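 further: OY570 slx delta 5 strain wells were the positive control but not used for scaling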
CR mimetic SO = yeast age-related superoxide inhibition as caloric restriction mimetic | S. cerevisiae aged cells, superoxide DHE fluorescence; active compounds read low | superoxide response (% of plate mean), % at 10 µM | 330,000 compounds, 0.18% hits | AID 2690;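 active means superoxide response under a set limit, about three screen SD below normal, cut at about 65% in these data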;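 further: yeast aged for seven days with compound at 30 °C before DHE staining; 100% = average MFI of all compound-treated wells on the plate with controls excluded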
H9c2 protect = protects H9c2 cardiomyocytes from peroxide injury. H2O2 injury protection, ATPLite, 2 h. protection from H2O2 cell death, % at 20 µM. AID 588492. 360,000 compounds, 0.63% hits;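 active means compounds giving at least 50% protection of heart cells from peroxide-induced death in the single-dose screen, raw or plate-pattern-corrected value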;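 further: 0% = DMSO wells with peroxide and 100% = DMSO wells without peroxide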
An asterisk follows results filed as active. Shown are actives, neighbours in structure and some others; about 3.8% of the full set was active somewhere.

Results for COc1ccccc1-n1cnnc1SCC(=O)Nc1cccc(S(=O)(=O)N2CCCCC2)c1 ?
Mot1-301 SUMO: 180; CR mimetic SO: 97

What do the screens show for `CC(C)(C)c1nnc(N/N=C/c2ccccc2O)n(N)c1=O`?
FAS TE block: 0; aDG glyco act: 2; MPTP block: 2; Mot1-301 SUMO: -23; CR mimetic SO: 109; H9c2 protect: 52*

What do the screens show for `Cc1nn(C)c(C)c1CN(C)S(=O)(=O)c1ccc(F)cc1`?
FAS TE block: -10; aDG glyco act: 0; MPTP block: -1; Mot1-301 SUMO: -1; CR mimetic SO: 110; H9c2 protect: -15

Results for CC1=C(C(=O)Nc2ccc(C)cc2C)C(c2ccc(Cl)cc2)n2nc(C(=O)OC(C)C)nc2N1 (configuration not stated) ?
FAS TE block: -4; aDG glyco act: 0; MPTP block: -1; Mot1-301 SUMO: 655*; CR mimetic SO: 89; H9c2 protect: 9

What do the screens show for `CC1(NC(=O)CCc2nc3ccccc3c(=O)[nH]2)CCS(=O)(=O)C1` (configuration not stated)?
FAS TE block: -4; aDG glyco act: 0; MPTP block: 0; Mot1-301 SUMO: 79; CR mimetic SO: 100; H9c2 protect: 51*

Results for COc1ccc(S(=O)(=O)N2CCC(C(=O)Nc3ccc(S(=O)(=O)N4CCCC4)cc3)CC2)cc1OC ?
FAS TE block: 4; aDG glyco act: 0; MPTP block: 0; Mot1-301 SUMO: 32; CR mimetic SO: 98; H9c2 protect: 6

What do the screens show for `COc1cc(/C=N/NC(=O)c2ccccc2O)ccc1OCC(=O)Nc1ccccc1`?
FAS TE block: 1; aDG glyco act: 0; MPTP block: -2; Mot1-301 SUMO: -15; CR mimetic SO: 96; H9c2 protect: 78*

How did O=C(COC(=O)c1cccc2c1C(=O)c1ccccc1C2=O)NC1CCCCC1 do in these assays?
FAS TE block: 28; aDG glyco act: 2; MPTP block: 4; Mot1-301 SUMO: 5; CR mimetic SO: 143; H9c2 protect: 58*

What do the screens show for `Cc1ccc(-c2n[nH]c(=O)c3ccccc23)cc1S(=O)(=O)Nc1ccccc1`?
FAS TE block: 7; aDG glyco act: 0; MPTP block: 16; Mot1-301 SUMO: -30; CR mimetic SO: 98; H9c2 protect: 83*

How did CCCN(CCC)CC(O)Cn1cc(/C=C/C(=O)c2ccccc2)c2ccccc21 (configuration not stated) do in these assays?
FAS TE block: -10; aDG glyco act: 2; MPTP block: 3; H9c2 protect: 15

How did CC(=O)c1ccc(NC(=O)CSc2ccc(-c3sc(C)nc3C)nn2)cc1 do in these assays?
FAS TE block: -6; aDG glyco act: 0; MPTP block: 1; Mot1-301 SUMO: -24; CR mimetic SO: 69; H9c2 protect: 14

How did O=C(NN1C(=O)NC2(CCCCC2)C1=O)c1ccc(-c2ccc(Cl)cc2)o1 do in these assays?
FAS TE block: 20; aDG glyco act: 0; MPTP block: 1; Mot1-301 SUMO: 29; CR mimetic SO: 92; H9c2 protect: 14

What do the screens show for `CC(=O)c1c(C)[nH]c(C(=O)OCC(=O)Nc2cc(S(=O)(=O)N3CCCC3)ccc2Cl)c1C`?
FAS TE block: -6; aDG glyco act: 2; MPTP block: 23; Mot1-301 SUMO: 0; CR mimetic SO: 94; H9c2 protect: -9

Results for COc1ccc(-c2nc(NC(=O)c3ccc(OCC(=O)N4CCOCC4)c(OC)c3)sc2C)cc1 ?
FAS TE block: -1; aDG glyco act: 0; MPTP block: 0; Mot1-301 SUMO: 2; CR mimetic SO: 107; H9c2 protect: 62*

What do the screens show for `Cc1ccc(C)c(-c2cc(C(=O)N/N=C/c3cccnc3)c3ccccc3n2)c1`?
FAS TE block: 3; aDG glyco act: 0; MPTP block: 1; Mot1-301 SUMO: -4; CR mimetic SO: 106; H9c2 protect: 56*

How did COc1cc(NC(=O)COC(=O)CC(NC(C)=O)c2ccccc2)cc(OC)c1 (configuration not stated) do in these assays?
FAS TE block: -2; aDG glyco act: 0; MPTP block: 0; Mot1-301 SUMO: 352*; CR mimetic SO: 96; H9c2 protect: 12

Results for O=C(Nc1ccccc1)c1nc[nH]c1C(=O)NCCCCNC(=O)c1[nH]cnc1C(=O)Nc1ccccc1 ?
FAS TE block: 0; aDG glyco act: -1; MPTP block: -1; Mot1-301 SUMO: -5; CR mimetic SO: 102; H9c2 protect: 81*

How did O=C(Cc1ccccc1[N+](=O)[O-])OCc1cccc([N+](=O)[O-])c1 do in these assays?
Mot1-301 SUMO: -5; CR mimetic SO: 115

How did COCCCNC(=O)/C(C#N)=C1\N=C(NC(=O)c2cccs2)c2ccccc21 do in these assays?
FAS TE block: 5; aDG glyco act: 0; MPTP block: 3; Mot1-301 SUMO: 12; CR mimetic SO: 110; H9c2 protect: 58*

What do the screens show for `Cc1ccc([C@H]2C(C(=O)O)=CC[C@@H](c3ccc(Cl)cc3)N2S(=O)(=O)c2ccccc2C)cc1`?
FAS TE block: 0; aDG glyco act: 0; MPTP block: 2; Mot1-301 SUMO: 341*; CR mimetic SO: 96; H9c2 protect: 4

What do the screens show for `CCN(CC(=O)Nc1c(F)cccc1F)C(=O)C1CCN(S(=O)(=O)c2ccc(F)cc2)CC1`?
FAS TE block: -3; aDG glyco act: 0; MPTP block: -2; Mot1-301 SUMO: -10; CR mimetic SO: 83; H9c2 protect: -2

How did C=CCn1cccc(C(=O)Nc2ccc(OC)cc2)c1=O do in these assays?
FAS TE block: -5; aDG glyco act: 0; MPTP block: -1; Mot1-301 SUMO: -7; CR mimetic SO: 86; H9c2 protect: 0

How did CC(=O)Nc1ccc(NC(=O)CSc2nc3nc(C)cc(C)c3c(=O)[nH]2)cc1 do in these assays?
FAS TE block: -4; aDG glyco act: 0; MPTP block: 0; Mot1-301 SUMO: -4; CR mimetic SO: 71; H9c2 protect: 1

Results for Cc1ccc([C@@H]2CC=C(C(=O)O)[C@H](c3cccc(Cl)c3)N2S(=O)(=O)c2ccccc2C)cc1 ?
FAS TE block: 9; aDG glyco act: 0; MPTP block: 2; Mot1-301 SUMO: 295*; CR mimetic SO: 90; H9c2 protect: 5

How did CCN(CC)CCOc1ccc2c(c1)C(=NO)c1cc(OCCN(CC)CC)ccc1-2 do in these assays?
FAS TE block: -11; aDG glyco act: 0; MPTP block: 1; Mot1-301 SUMO: 7; CR mimetic SO: 92; H9c2 protect: 4
